Records with an inconclusive call do not appear. The source made the active and inactive calls. The calls were made as follows: active = hit-call score of the fitted dose curve at least 0.9, where 1 is the maximum; inconclusive = response in the unintended direction; inactive = score below 0.9.
How the values were obtained:
[1] = target: human Neurokinin, NK2 Receptor, TACR2 (gene 6865) (UniProt P21452); experiment: NVS_GPCR_hNK2: NovaScreen (NVS) G Protein-Coupled Receptor Assay for human Neurokinin, NK2 Receptor (AID 2283278);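 also: actives reduce bound radioligand signal relative to DMSO baseline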
Chain of human Neurokinin, NK2 Receptor, TACR2 (gene 6865) (P21452 whole entry, looked up): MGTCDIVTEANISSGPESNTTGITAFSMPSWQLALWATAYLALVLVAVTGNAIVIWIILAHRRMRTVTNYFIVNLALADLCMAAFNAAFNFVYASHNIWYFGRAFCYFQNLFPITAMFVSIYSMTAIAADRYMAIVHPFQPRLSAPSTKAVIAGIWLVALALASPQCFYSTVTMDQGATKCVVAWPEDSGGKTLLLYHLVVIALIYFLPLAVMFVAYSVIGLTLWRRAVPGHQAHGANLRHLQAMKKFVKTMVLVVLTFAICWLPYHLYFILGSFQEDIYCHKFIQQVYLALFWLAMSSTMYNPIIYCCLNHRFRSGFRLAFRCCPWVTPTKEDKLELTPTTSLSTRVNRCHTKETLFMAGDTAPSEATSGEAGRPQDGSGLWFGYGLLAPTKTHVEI
Procedure, shortened: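 Test chemicals displace a radioligand from receptor prepared from CHO cells in a cell-free format, read after 4 hours by scintillation counting on filters. Screening starts at 25 uM in duplicate, and active chemicals then go to concentration series.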

[2] = target: human Opioid Receptor Delta 1 (Opiate D1), OPRD1 (gene 4985) (UniProt P41143); experiment: NVS_GPCR_hOpiate_D1: NovaScreen (NVS) G Protein-Coupled Receptor Assay for human Opioid Receptor Delta 1 (Opiate D1) (AID 2283280)
Chain of human Opioid Receptor Delta 1 (Opiate D1), OPRD1 (gene 4985) (P41143 whole entry, looked up): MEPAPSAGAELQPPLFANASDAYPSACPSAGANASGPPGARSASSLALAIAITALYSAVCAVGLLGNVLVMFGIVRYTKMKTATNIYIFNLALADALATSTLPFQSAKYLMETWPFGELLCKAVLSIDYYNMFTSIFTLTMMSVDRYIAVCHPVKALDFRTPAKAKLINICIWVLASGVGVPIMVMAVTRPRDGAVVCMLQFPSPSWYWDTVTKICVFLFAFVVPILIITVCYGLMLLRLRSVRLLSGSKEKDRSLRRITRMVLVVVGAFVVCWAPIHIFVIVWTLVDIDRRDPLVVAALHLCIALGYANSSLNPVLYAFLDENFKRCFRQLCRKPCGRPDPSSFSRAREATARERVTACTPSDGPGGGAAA
Procedure, shortened: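 Membrane preparations from CHO cells bearing the human receptor were incubated 1 h with test chemical, and bound radioligand was counted after filtration. Actives from 25 uM duplicate screening were retested in concentration-response.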

[3] = target: human Thromboxane A2 Receptor (TXA2), TBXA2R (gene 6915) (UniProt P21731); experiment: NVS_GPCR_hTXA2: NovaScreen (NVS) G Protein-Coupled Receptor Assay for human Thromboxane A2 Receptor (TXA2) (AID 2283282);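 also: actives reduce bound radioligand signal relative to DMSO baseline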
Chain of human Thromboxane A2 Receptor (TXA2), TBXA2R (gene 6915) (P21731 whole entry, looked up): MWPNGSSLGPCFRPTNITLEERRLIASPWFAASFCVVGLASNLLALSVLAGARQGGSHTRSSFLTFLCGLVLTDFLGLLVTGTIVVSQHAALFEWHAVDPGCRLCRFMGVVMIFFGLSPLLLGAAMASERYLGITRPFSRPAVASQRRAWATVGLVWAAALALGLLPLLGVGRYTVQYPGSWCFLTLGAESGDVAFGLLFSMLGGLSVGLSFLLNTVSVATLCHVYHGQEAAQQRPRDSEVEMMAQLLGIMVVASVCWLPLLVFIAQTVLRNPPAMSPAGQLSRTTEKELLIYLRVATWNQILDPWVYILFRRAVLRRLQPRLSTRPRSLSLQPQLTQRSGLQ
Procedure, shortened: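 Biochem binding, human platelets, cell-free; competitive radioligand displacement; 1 h; filter radiodetection. 25 uM duplicate primary, conc. series secondary; DMSO neg. ctrl.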

[4] = target: human Orphanin, Opioid Related Nociceptin Receptor 1 (ORL1), OPRL1 (gene 4987) (UniProt P41146); experiment: NVS_GPCR_hORL1: NovaScreen (NVS) G Protein-Coupled Receptor Assay for human Orphanin, Opioid Related Nociceptin Receptor 1 (ORL1) (AID 2283283)
Chain of human Orphanin, Opioid Related Nociceptin Receptor 1 (ORL1), OPRL1 (gene 4987) (P41146 whole entry, looked up): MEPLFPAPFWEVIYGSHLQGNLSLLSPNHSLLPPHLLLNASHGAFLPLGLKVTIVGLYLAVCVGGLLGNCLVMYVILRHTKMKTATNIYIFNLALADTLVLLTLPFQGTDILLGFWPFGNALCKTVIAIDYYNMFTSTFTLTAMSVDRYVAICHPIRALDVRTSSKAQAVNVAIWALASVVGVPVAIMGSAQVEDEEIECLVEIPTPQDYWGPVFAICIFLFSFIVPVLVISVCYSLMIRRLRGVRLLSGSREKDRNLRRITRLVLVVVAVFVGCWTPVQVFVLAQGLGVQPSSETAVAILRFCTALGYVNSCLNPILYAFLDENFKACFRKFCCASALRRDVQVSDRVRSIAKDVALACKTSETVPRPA
Procedure, shortened: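 Cell-free binding using HEK293-derived receptor protein: radioligand displacement measured by filter scintillation 1 hour after dosing. Primary testing at 25 uM in duplicate, followed by singleton concentration series up to 50 uM; DMSO served as negative control.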

[5] = test system: rabbit Platelet Activating Factor Receptor (PAF), gene 100354046; experiment: NVS_GPCR_rabPAF: NovaScreen (NVS) G Protein-Coupled Receptor Assay for rabbit Platelet Activating Factor Receptor (PAF) (AID 2283287)
Procedure, shortened: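 Rabbit platelet membrane preparation; radioligand displacement read by filter-based scintillation counting 1 h after dosing, loss of signal versus DMSO. Primary screen in duplicate at 25 uM, actives followed up in concentration series.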

[6] = test system: 5-hydroxytryptamine receptor 2C (pig); experiment: NVS_GPCR_p5HT2C: NovaScreen (NVS) G Protein-Coupled Receptor Assay for pig Serotonin, 5-Hydroxytryptamine Receptor 2C (5HT2C) (AID 2283288)
Procedure, shortened: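 Radioligand displacement on membranes from pig choroid plexus, detected by filter scintillation counting after 1 h. Tested first at a single 25 uM in duplicate, then in concentration-response for actives; DMSO served as baseline.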

[7] = target: human Opioid Receptor Mu (Opiate Mu), OPRM1 (gene 4988) (UniProt P35372); experiment: NVS_GPCR_hOpiate_mu: NovaScreen (NVS) G Protein-Coupled Receptor Assay for human Opioid Receptor Mu (Opiate Mu) (AID 2283290);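 also: hits lower bound tracer signal versus DMSO meaning displacement of the ligand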
Chain of human Opioid Receptor Mu (Opiate Mu), OPRM1 (gene 4988) (P35372 whole entry, looked up): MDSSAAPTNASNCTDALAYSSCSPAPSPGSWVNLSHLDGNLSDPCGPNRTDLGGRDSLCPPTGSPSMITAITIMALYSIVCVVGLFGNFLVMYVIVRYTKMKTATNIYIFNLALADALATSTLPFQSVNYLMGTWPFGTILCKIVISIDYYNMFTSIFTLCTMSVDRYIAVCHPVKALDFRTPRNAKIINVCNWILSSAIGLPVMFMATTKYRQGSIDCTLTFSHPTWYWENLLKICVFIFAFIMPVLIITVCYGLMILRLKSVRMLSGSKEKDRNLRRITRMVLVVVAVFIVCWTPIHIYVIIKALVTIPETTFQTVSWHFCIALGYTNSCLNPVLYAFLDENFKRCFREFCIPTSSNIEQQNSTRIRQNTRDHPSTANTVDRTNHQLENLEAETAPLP
Procedure, shortened: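 Here, radioligand binding to CHO-extracted receptor was measured after 2.5 h using filter-based scintillation detection. Initial single-concentration screening used 25 uM in duplicate with plate controls; confirmed actives went to concentration-response testing.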

[8] = target: guinea pig Serotonin, 5-Hydroxytryptamine Receptor 4 (5HT4), HTR4 (gene 100135548) (UniProt O70528); experiment: NVS_GPCR_g5HT4: NovaScreen (NVS) G Protein-Coupled Receptor Assay for guinea pig Serotonin, 5-Hydroxytryptamine Receptor 4 (5HT4) (AID 2283294)
Chain of guinea pig Serotonin, 5-Hydroxytryptamine Receptor 4 (5HT4), HTR4 (gene 100135548) (O70528 whole entry, looked up): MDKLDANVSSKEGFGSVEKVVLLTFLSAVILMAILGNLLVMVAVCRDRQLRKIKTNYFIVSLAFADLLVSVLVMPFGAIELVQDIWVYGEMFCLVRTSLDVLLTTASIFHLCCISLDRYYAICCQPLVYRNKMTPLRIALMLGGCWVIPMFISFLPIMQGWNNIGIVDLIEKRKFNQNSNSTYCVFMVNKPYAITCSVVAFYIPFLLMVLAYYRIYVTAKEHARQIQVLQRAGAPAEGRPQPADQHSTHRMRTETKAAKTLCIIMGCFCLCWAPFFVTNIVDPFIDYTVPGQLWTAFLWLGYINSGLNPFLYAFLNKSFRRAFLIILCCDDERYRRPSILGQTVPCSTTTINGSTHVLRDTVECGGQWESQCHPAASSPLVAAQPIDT
Procedure, shortened: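 Compounds first screened in duplicate at 25 uM, actives followed up in concentration series. Binding measured as displacement of specific radioligand from guinea pig striatal membranes, 1 h, filter-based scintillation read-out versus DMSO baseline.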

[9] = test system: rat Adrenergic, Alpha 1B Receptor (Adra1B), gene 24173; experiment: NVS_GPCR_rAdra1B: NovaScreen (NVS) G Protein-Coupled Receptor Assay for rat Adrenergic, Alpha 1B Receptor (Adra1B) (AID 2283297)
Procedure, shortened: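 Filter-binding radioligand competition on membranes from rat liver, read after 1 h by scintillation counting. Single-concentration duplicate screen at 25 uM, followed by concentration-response on actives, normalised to DMSO.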

[10] = target: rat Adrenergic Receptor, Alpha 2 (Adra2), Non-selective Binding, Adra2a (gene 25083) (UniProt P22909); experiment: NVS_GPCR_rAdra2_NonSelective: NovaScreen (NVS) G Protein-Coupled Receptor Assay for rat Adrenergic Receptor, Alpha 2 (Adra2), Non-selective Binding (AID 2283299)
Chain of rat Adrenergic Receptor, Alpha 2 (Adra2), Non-selective Binding, Adra2a (gene 25083) (P22909 whole entry, looked up): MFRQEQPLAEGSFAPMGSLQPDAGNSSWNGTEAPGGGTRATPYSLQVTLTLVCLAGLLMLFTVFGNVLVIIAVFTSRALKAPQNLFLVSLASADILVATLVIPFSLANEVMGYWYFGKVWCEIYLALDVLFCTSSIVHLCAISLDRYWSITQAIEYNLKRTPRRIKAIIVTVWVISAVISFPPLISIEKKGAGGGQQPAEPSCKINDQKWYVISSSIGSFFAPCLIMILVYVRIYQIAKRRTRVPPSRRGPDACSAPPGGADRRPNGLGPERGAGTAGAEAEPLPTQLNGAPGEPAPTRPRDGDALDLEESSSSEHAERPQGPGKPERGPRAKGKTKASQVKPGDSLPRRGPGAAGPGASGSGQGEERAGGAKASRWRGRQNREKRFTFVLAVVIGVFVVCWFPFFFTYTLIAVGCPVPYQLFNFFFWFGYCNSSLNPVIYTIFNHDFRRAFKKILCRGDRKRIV
Procedure, shortened: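 Filter-based scintillation counting of radioligand binding to rat cortical membrane receptors, measured 1.25 hours post-dosing; loss of signal versus DMSO indicates displacement. Initial single-concentration duplicate at 25 uM, then concentration series.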

[11] = target: rat Adrenergic, Alpha 1, Non-selective Receptor (Adra1), Adra1a (gene 29412) (UniProt P43140); experiment: NVS_GPCR_rAdra1_NonSelective: NovaScreen (NVS) G Protein-Coupled Receptor Assay for rat Adrenergic, Alpha 1, Non-selective Receptor (Adra1) (AID 2283289)
Chain of rat Adrenergic, Alpha 1, Non-selective Receptor (Adra1), Adra1a (gene 29412) (P43140 whole entry, looked up): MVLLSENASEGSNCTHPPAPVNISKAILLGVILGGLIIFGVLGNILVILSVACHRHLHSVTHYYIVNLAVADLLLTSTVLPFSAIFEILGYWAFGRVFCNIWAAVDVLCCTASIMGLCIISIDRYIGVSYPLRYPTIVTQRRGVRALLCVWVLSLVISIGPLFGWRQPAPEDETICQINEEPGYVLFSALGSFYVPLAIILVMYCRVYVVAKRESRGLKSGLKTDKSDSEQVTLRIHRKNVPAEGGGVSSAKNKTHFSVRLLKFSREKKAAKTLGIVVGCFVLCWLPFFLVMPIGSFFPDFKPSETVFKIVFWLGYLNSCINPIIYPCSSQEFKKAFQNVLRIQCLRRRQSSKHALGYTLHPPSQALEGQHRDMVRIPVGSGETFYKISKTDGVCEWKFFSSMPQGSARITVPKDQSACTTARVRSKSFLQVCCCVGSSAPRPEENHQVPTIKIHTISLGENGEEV
Procedure, shortened: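 Chemicals first screened in duplicate at 25 uM, then actives tested in concentration series up to 50 uM. Binding measured as displacement of radioligand from rat forebrain membrane receptors, 1 h, filtration with scintillation readout; DMSO baseline.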

[12] = target: rat Adrenergic, Alpha 1A Receptor (Adra1A), Adra1a (gene 29412) (UniProt P43140); experiment: NVS_GPCR_rAdra1A: NovaScreen (NVS) G Protein-Coupled Receptor Assay for rat Adrenergic, Alpha 1A Receptor (Adra1A) (AID 2283296)
Chain of rat Adrenergic, Alpha 1A Receptor (Adra1A), Adra1a (gene 29412) (P43140 whole entry, looked up): as above
Procedure, shortened: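 Filter radiodetection after 1 h competitive binding on CEC-pretreated rat cortical membranes. Duplicate single-point screening at 25 uM; active chemicals retested across concentration series.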

[13] = target: guinea pig Bradykinin Receptor B2 (BK2), BDKRB2 (gene 100135486) (UniProt O70526); experiment: NVS_GPCR_gBK2: NovaScreen (NVS) G Protein-Coupled Receptor Assay for guinea pig Bradykinin Receptor B2 (BK2) (AID 2283292)
Chain of guinea pig Bradykinin Receptor B2 (BK2), BDKRB2 (gene 100135486) (O70526 whole entry, looked up): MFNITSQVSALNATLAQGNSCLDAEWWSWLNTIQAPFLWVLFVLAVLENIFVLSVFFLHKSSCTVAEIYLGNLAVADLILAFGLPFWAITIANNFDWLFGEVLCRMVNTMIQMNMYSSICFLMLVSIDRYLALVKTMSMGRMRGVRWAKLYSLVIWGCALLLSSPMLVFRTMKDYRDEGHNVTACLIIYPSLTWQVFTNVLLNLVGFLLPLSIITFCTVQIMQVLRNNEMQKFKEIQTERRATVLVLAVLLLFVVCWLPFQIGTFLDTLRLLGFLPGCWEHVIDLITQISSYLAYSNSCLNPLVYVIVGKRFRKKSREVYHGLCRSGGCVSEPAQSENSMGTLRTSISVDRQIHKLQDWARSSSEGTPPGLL
Procedure, shortened: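 Guinea pig ileum membrane preparation incubated 1 h with radioligand and test chemical; bound counts measured after filtration. Primary duplicate screening at 25 uM, then singleton concentration series with a 50 uM top dose; DMSO as baseline.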

[14] = target: mouse Cholecystokinin, CCK2 Receptor (CCKB), Cckbr (gene 12426) (UniProt P56481); experiment: NVS_GPCR_mCKKBCentral: NovaScreen (NVS) G Protein-Coupled Receptor Assay for mouse Cholecystokinin, CCK2 Receptor (CCKB) (AID 2283293)
Chain of mouse Cholecystokinin, CCK2 Receptor (CCKB), Cckbr (gene 12426) (P56481 whole entry, looked up): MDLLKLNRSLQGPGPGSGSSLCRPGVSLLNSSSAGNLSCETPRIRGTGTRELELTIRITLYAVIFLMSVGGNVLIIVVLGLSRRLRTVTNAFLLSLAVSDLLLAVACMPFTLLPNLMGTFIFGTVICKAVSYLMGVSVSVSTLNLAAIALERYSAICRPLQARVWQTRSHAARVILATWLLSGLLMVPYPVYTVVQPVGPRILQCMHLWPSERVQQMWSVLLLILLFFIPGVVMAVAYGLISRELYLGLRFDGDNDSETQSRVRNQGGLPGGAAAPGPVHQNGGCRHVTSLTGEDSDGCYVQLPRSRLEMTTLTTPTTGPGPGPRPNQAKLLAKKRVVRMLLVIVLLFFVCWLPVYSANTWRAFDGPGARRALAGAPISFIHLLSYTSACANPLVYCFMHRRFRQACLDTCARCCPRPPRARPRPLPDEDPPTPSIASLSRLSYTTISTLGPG
Procedure, shortened: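 Mouse forebrain membrane preparation incubated 2 h with chemical and radioligand; bound radioactivity counted after filtration. Single-concentration duplicate screen at 25 uM, then concentration series to 50 uM max for hits, DMSO as baseline.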

[15] = target: human Purinergic Receptor P2Y, P2RY1 (gene 5028) (UniProt P47900); experiment: NVS_GPCR_hPY2: NovaScreen (NVS) G Protein-Coupled Receptor Assay for human Purinergic Receptor P2Y (AID 2283281)
Chain of human Purinergic Receptor P2Y, P2RY1 (gene 5028) (P47900 whole entry, looked up): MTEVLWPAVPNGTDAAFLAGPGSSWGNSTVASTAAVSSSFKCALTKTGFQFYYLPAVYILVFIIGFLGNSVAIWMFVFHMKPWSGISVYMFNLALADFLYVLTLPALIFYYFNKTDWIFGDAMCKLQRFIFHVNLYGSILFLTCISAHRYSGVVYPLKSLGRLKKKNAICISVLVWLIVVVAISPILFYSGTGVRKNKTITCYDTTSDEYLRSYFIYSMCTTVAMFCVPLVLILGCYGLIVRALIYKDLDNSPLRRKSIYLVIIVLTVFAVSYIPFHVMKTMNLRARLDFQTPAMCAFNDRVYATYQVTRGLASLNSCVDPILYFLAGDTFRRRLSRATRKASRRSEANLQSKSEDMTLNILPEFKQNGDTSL
Procedure, shortened: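 Filtration scintillation readout of radioligand displacement on U937 extract, measured 1 h post-dosing. Single 25 uM duplicate screen, then singleton concentration series to 50 uM for chemicals passing threshold; DMSO as baseline.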

Measured: AC50

C=CCc1cc(S(=O)(=O)c2ccc(O)c(CC=C)c2)ccc1O
active: [1] 20.6 µM | [2] 15.5 µM | [3] 6.66 µM | [5] 20 µM | [6] 7.68 µM | [7] 4.83 µM | [8] 10 µM
inactive: [4] | [9]

O=C(O)[C@H](O)[C@@H](O)C(=O)O
inactive: [7]

S=P(N1CC1)(N1CC1)N1CC1
inactive: [10]

CCc1ccc(O)c(C(C)(C)C)c1
inactive: [11] | [12]

CCCCCCCCCC
inactive: [1] | [5] | [6] | [7] | [13] | [14] | [8] | [9]

CCCCCCCCCCCCCCCCOS(=O)(=O)O
active: [2] 3.9 µM | [15] 5.47 µM | [3] 12.5 µM | [7] 4.11 µM | [9] 12.5 µM

From PubChem BioAssay (EPA / NIEHS)
